Source: the supplement of paper PMC10849652
The full data set covers some 7,900 targets. This sample favours those with a hit. About 0.6% of all pairs of compound and target were hits. A number with no mark means an inactive call.

Tests used:
Assay in all cases: log2 fold change, soluble protein after heating vs DMSO (PISA); higher = thermal stabilisation; K562 cells, 10 uM, 30 min; active = over 0.2 and 3.5 SD of the protein, either way, in both replicates (recomputed)
[1] = compound: CC[C@@H]1C(=O)N(C)c2cnc(Nc3ccc(C(=O)NC4CCN(C)CC4)cc3OC)nc2N1C1CCCC1
In short: (§1)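 K562 cells at 2×10^6 cells/mL were treated for 30 min with 10 μM compound, and aliquots were heated for 3 min over 48°C-58°C before pooling. Extraction used PBS with 0.5% NP-40 at 4°C, and soluble protein was the supernatant after 21,000xg for 90 min, measured by TMTpro 16plex LC-MS/MS with channel sums equalised. Thermal stability values, relative to control samples and from duplicates, are log2 fold changes.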

volasertib = compound: CC[C@@H]1C(=O)N(C)c2cnc(Nc3ccc(C(=O)N[C@H]4CC[C@H](N5CCN(CC6CC6)CC5)CC4)cc3OC)nc2N1C(C)C [volasertib]
In short: as §1

[2] = compound: CC[C@H](C)N1C=C(C2=C(C=C(C=C21)C3=CN=C(C=C3)N4CCNCC4)C(=O)NCC5=C(C=C(NC5=O)C)C)C
In short: as §1

epoxomicin = compound: CC[C@H](C)[C@@H](C(=O)N[C@@H]([C@@H](C)O)C(=O)N[C@@H](CC(C)C)C(=O)[C@]1(CO1)C)NC(=O)[C@H]([C@@H](C)CC)N(C)C(=O)C [epoxomicin]
In short: as §1

[3] = compound: CCn1c(C(=O)N(C2CC2)C2CC2)cc2c3c(ncn3C)c(Nc3cc(C)n(C)n3)nc21
In short: as §1

[4] = compound: CCn1cc(-c2ccnc3[nH]c(-c4cccc(CN(C)C)c4)cc23)c(-c2ccc(NC(=O)N(C)C)cc2)n1
In short: as §1

[5] = compound: CN(C)CC(=O)Nc1ccc2[nH]c(=O)c3ccccc3c2c1
In short: as §1

rosiglitazone = compound: CN(CCOC1=CC=C(C=C1)C[C@H]2C(=O)NC(=O)S2)C3=CC=CC=N3 (racemic) [rosiglitazone]
In short: as §1

[6] = compound: CN1C2=C(C3=C1C(=O)N(N=C3)CC4=CC(=CC=C4)N)SC(=C2)S(=O)C
In short: as §1

[7] = compound: CN1CCC(CNc2ccc3ncc(-c4cccc(OC(F)(F)F)c4)n3n2)CC1
In short: as §1

saracatinib = compound: CN1CCN(CCOc2cc(OC3CCOCC3)c3c(Nc4c(Cl)ccc5c4OCO5)ncnc3c2)CC1 [saracatinib]
In short: as §1

sotrastaurin = compound: CN1CCN(c2nc(C3=C(c4c[nH]c5ccccc45)C(=O)NC3=O)c3ccccc3n2)CC1 [sotrastaurin]
In short: as §1

alvocidib = compound: CN1CC[C@H](c2c(O)cc(O)c3c(=O)cc(-c4ccccc4Cl)oc23)[C@H](O)C1 [alvocidib]
In short: as §1

Tubastatin A = compound: CN1CCc2c(c3ccccc3n2Cc2ccc(C(=O)NO)cc2)C1 [Tubastatin A]
In short: as §1

[8] = compound: CNC(=O)C1=CC=CC=C1NC2=NC(=NC=C2Cl)NC3=C(C=C(C=C3)N4CCOCC4)OC
In short: as §1

defactinib = compound: CNC(=O)c1ccc(Nc2ncc(C(F)(F)F)c(NCc3nccnc3N(C)S(C)(=O)=O)n2)cc1 [defactinib]
In short: as §1

rucaparib = compound: CNCc1ccc(-c2[nH]c3cc(F)cc4c3c2CCNC4=O)cc1 [rucaparib]
In short: as §1

[9] = compound: CNc1nc(-c2ccc3c(N)n[nH]c3c2)cc(N2C[C@@H](C(=O)NC3CCCCC3)CC[C@H]2C)n1
In short: as §1

encorafenib = compound: COC(=O)N[C@@H](C)CNc1nccc(-c2cn(C(C)C)nc2-c2cc(Cl)cc(NS(C)(=O)=O)c2F)n1 [encorafenib]
In short: as §1

[10] = compound: COC(=O)[C@H](CCSC)NC(=O)C1=C(C=C(C=C1)NC[C@H](CS)N)C2=CC=CC=C2
In short: as §1

GOLPH3 (UniProt Q9H4A6)
Chain of UniProt Q9H4A6 (Q9H4A6 whole entry, looked up): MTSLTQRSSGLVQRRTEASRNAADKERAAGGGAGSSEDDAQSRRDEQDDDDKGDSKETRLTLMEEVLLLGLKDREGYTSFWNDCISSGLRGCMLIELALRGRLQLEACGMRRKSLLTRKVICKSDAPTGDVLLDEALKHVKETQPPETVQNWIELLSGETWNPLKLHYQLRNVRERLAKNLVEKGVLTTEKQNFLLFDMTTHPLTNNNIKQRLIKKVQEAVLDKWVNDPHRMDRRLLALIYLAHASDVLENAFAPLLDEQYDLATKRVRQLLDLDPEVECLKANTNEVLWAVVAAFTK
log2 fold change [1]: 0.029 | log2 fold change (volasertib): 0.008 | log2 fold change [2]: 0.086 | log2 fold change (epoxomicin): 0.084 | log2 fold change [3]: -0.016 | log2 fold change [4]: -0.059 | log2 fold change [5]: -0.001 | log2 fold change (rosiglitazone): 0.037 | log2 fold change [6]: -0.075 | log2 fold change [7]: 0.236 (active) | log2 fold change (saracatinib): -0.016 | log2 fold change (sotrastaurin): -0.046 | log2 fold change (alvocidib): -0.081 | log2 fold change (Tubastatin A): 0.028 | log2 fold change [8]: 0.022 | log2 fold change (defactinib): -0.064 | log2 fold change (rucaparib): -0.064 | log2 fold change [9]: 0.013 | log2 fold change (encorafenib): 0.047 | log2 fold change [10]: -0.044

GABARAPL1 isoform 2 (UniProt Q9H0R8)
Chain of UniProt Q9H0R8 (Q9H0R8 whole entry, looked up): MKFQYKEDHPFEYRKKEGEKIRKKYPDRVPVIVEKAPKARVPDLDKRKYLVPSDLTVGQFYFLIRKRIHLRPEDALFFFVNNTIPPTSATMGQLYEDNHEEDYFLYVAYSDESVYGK
log2 fold change [1]: -0.303 (active) | log2 fold change (volasertib): -0.186 | log2 fold change [2]: 0.035 | log2 fold change (epoxomicin): -0.029 | log2 fold change [3]: -0.037 | log2 fold change [4]: 0.007 | log2 fold change [5]: 0.034 | log2 fold change (rosiglitazone): 0.03 | log2 fold change [6]: -0.135 | log2 fold change [7]: -0.187 | log2 fold change (saracatinib): -0.057 | log2 fold change (sotrastaurin): 0 | log2 fold change (alvocidib): -0.019 | log2 fold change (Tubastatin A): 0.08 | log2 fold change [8]: 0.023 | log2 fold change (defactinib): -0.011 | log2 fold change (rucaparib): -0.079 | log2 fold change [9]: -0.006 | log2 fold change (encorafenib): -0.004 | log2 fold change [10]: -0.058

HLTF (UniProt Q14527)
Chain of UniProt Q14527 (Q14527 whole entry, looked up): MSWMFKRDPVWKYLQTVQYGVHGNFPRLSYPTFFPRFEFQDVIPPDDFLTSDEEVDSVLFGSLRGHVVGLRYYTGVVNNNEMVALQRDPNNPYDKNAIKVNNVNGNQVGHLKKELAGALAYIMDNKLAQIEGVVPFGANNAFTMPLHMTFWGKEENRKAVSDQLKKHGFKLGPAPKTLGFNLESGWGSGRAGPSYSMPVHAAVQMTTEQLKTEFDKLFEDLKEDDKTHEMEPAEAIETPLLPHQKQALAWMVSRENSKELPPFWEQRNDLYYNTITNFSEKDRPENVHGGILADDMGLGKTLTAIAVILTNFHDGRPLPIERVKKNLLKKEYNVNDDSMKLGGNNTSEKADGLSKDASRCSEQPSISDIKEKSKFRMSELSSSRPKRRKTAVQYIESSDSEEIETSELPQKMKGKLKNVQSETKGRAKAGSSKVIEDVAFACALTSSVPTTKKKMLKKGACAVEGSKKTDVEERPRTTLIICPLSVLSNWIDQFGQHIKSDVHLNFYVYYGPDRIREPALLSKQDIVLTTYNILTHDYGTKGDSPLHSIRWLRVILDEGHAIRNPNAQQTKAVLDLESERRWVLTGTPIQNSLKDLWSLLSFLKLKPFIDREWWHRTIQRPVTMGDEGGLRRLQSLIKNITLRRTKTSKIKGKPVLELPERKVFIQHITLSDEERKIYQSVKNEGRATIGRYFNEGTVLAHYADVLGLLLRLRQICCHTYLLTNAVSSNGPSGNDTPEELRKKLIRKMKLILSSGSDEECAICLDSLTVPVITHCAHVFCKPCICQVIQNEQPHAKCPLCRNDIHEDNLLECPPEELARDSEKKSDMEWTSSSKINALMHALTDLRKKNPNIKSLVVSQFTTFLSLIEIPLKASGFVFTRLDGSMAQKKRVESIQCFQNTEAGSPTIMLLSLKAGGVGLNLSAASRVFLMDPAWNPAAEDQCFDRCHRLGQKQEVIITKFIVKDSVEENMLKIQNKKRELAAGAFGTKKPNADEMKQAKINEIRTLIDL
log2 fold change [1]: -0.063 | log2 fold change (volasertib): -0.178 | log2 fold change [2]: 0.017 | log2 fold change (epoxomicin): 0.158 | log2 fold change [3]: -0.025 | log2 fold change [4]: -0.113 | log2 fold change [5]: 0.056 | log2 fold change (rosiglitazone): 0.025 | log2 fold change [6]: -0.009 | log2 fold change [7]: 0.201 | log2 fold change (saracatinib): -0.012 | log2 fold change (sotrastaurin): 0.019 | log2 fold change (alvocidib): -0.036 | log2 fold change (Tubastatin A): 0.081 | log2 fold change [8]: -0.03 | log2 fold change (defactinib): -0.122 | log2 fold change (rucaparib): -0.033 | log2 fold change [9]: -0.074 | log2 fold change (encorafenib): -0.195 | log2 fold change [10]: -0.027

GSR (UniProt P00390)
Chain of UniProt P00390 (P00390 whole entry, looked up): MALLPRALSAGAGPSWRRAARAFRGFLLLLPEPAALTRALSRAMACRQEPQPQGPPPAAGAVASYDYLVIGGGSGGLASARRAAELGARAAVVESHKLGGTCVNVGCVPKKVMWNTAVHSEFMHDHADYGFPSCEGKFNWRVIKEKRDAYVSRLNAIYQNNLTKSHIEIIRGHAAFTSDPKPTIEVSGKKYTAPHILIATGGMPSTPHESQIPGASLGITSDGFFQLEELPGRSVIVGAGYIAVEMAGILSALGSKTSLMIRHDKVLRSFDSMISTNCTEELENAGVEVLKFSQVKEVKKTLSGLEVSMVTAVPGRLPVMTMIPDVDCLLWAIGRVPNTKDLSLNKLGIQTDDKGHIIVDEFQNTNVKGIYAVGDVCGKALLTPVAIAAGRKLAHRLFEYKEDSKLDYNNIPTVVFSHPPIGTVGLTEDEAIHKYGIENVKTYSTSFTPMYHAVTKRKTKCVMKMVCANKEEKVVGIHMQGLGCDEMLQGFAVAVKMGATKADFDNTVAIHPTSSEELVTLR
log2 fold change [1]: 0.04 | log2 fold change (volasertib): 0.034 | log2 fold change [2]: -0.038 | log2 fold change (epoxomicin): 0.001 | log2 fold change [3]: -0.023 | log2 fold change [4]: -0.008 | log2 fold change [5]: -0.018 | log2 fold change (rosiglitazone): 0.024 | log2 fold change [6]: -0.071 | log2 fold change [7]: -0.02 | log2 fold change (saracatinib): -0.021 | log2 fold change (sotrastaurin): 0.048 | log2 fold change (alvocidib): 0 | log2 fold change (Tubastatin A): 0.008 | log2 fold change [8]: -0.006 | log2 fold change (defactinib): -0.016 | log2 fold change (rucaparib): -0.025 | log2 fold change [9]: -0.021 | log2 fold change (encorafenib): -0.02 | log2 fold change [10]: 0.002

FBXO7 (UniProt Q9Y3I1)
Chain of UniProt Q9Y3I1 (Q9Y3I1 whole entry, looked up): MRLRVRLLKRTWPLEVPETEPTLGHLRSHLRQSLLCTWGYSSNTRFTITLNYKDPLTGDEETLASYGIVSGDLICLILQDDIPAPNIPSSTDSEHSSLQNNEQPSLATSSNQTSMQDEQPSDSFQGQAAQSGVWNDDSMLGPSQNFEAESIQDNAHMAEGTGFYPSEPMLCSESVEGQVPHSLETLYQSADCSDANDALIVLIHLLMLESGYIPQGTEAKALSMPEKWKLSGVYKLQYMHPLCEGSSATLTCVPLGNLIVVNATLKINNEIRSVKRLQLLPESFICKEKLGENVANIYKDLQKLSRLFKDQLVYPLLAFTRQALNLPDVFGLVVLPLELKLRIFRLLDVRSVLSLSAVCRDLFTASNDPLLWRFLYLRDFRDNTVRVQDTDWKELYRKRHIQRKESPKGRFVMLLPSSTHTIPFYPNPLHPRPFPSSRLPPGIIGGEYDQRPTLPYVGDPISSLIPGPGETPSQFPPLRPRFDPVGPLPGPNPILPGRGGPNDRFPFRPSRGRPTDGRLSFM
log2 fold change [1]: 0.079 | log2 fold change (volasertib): -0.198 | log2 fold change [2]: 0.044 | log2 fold change (epoxomicin): -0.012 | log2 fold change [3]: -0.066 | log2 fold change [4]: -0.295 (active) | log2 fold change [5]: 0.029 | log2 fold change (rosiglitazone): 0.008 | log2 fold change [6]: -0.022 | log2 fold change [7]: 0.003 | log2 fold change (saracatinib): -0.003 | log2 fold change (sotrastaurin): 0.052 | log2 fold change (alvocidib): -0.069 | log2 fold change (Tubastatin A): 0.019 | log2 fold change [8]: 0.012 | log2 fold change (defactinib): -0.025 | log2 fold change (rucaparib): 0.068 | log2 fold change [9]: 0.028 | log2 fold change (encorafenib): -0.009 | log2 fold change [10]: -0.029

GLS isoform 3 (UniProt O94925)
Chain of UniProt O94925 (O94925 whole entry, looked up): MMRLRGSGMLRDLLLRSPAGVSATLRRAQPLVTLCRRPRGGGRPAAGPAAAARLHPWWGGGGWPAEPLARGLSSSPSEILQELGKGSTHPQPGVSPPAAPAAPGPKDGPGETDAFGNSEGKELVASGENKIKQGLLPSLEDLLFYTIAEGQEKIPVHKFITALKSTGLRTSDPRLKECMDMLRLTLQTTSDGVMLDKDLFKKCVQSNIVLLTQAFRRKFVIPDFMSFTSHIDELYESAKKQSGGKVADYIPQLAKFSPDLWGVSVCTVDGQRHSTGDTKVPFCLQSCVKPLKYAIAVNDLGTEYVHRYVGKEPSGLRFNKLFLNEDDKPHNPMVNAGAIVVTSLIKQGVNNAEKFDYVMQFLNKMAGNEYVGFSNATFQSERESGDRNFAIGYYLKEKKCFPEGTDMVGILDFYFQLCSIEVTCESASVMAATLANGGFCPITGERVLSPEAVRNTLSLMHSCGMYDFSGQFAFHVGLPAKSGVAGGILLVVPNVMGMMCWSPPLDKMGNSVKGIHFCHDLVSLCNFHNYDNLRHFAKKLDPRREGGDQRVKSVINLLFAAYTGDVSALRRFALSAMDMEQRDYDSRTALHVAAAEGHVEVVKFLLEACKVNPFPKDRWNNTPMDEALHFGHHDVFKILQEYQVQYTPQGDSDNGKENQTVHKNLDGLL
log2 fold change [1]: -0.172 | log2 fold change (volasertib): -0.699 (active) | log2 fold change [2]: 0.126 | log2 fold change (epoxomicin): 0.152 | log2 fold change [3]: -0.017 | log2 fold change [4]: -0.055 | log2 fold change [5]: 0.069 | log2 fold change (rosiglitazone): 0.046 | log2 fold change [6]: -0.039 | log2 fold change [7]: -0.364 | log2 fold change (saracatinib): -0.025 | log2 fold change (sotrastaurin): -0.027 | log2 fold change (alvocidib): -0.246 | log2 fold change (Tubastatin A): 0.14 | log2 fold change [8]: -0.025 | log2 fold change (defactinib): -0.139 | log2 fold change (rucaparib): -0.045 | log2 fold change [9]: -0.063 | log2 fold change (encorafenib): 0.039 | log2 fold change [10]: 0

HBZ (UniProt P02008)
Chain of UniProt P02008 (P02008 whole entry, looked up): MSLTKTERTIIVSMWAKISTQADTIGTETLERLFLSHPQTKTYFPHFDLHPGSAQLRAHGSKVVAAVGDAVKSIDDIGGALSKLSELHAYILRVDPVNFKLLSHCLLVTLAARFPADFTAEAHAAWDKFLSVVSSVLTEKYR
log2 fold change [1]: 0.03 | log2 fold change (volasertib): -0.065 | log2 fold change [2]: -0.026 | log2 fold change (epoxomicin): 0.288 (active) | log2 fold change [3]: 0.061 | log2 fold change [4]: -0.021 | log2 fold change [5]: 0.019 | log2 fold change (rosiglitazone): -0.005 | log2 fold change [6]: -0.012 | log2 fold change [7]: 0.016 | log2 fold change (saracatinib): 0.022 | log2 fold change (sotrastaurin): 0.03 | log2 fold change (alvocidib): 0.036 | log2 fold change (Tubastatin A): 0 | log2 fold change [8]: -0.041 | log2 fold change (defactinib): 0.011 | log2 fold change (rucaparib): -0.026 | log2 fold change [9]: -0.006 | log2 fold change (encorafenib): -0.004 | log2 fold change [10]: -0.025

FUCA1 (UniProt P04066)
Chain of UniProt P04066 (P04066 whole entry, looked up): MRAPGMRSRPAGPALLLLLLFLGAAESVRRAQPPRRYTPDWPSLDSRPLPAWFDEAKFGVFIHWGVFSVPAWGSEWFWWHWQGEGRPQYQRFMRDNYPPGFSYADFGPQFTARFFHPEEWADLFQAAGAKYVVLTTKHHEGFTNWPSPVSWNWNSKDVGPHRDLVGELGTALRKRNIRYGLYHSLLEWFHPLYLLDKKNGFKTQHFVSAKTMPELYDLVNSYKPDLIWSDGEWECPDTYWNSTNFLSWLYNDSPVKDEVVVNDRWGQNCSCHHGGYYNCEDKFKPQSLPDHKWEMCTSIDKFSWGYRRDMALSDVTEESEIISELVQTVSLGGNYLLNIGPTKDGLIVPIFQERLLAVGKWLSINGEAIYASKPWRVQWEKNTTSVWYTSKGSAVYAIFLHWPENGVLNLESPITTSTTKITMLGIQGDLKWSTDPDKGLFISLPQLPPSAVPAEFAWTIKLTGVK
log2 fold change [1]: -1.33 (active) | log2 fold change (volasertib): -1.73 (active) | log2 fold change [2]: -0.061 | log2 fold change (epoxomicin): -0.03 | log2 fold change [3]: 0.007 | log2 fold change [4]: -0.006 | log2 fold change [5]: -0.025 | log2 fold change (rosiglitazone): -0.008 | log2 fold change [6]: -0.017 | log2 fold change [7]: -0.141 | log2 fold change (saracatinib): 0.038 | log2 fold change (sotrastaurin): -0.048 | log2 fold change (alvocidib): 0.059 | log2 fold change (Tubastatin A): -0.035 | log2 fold change [8]: -0.015 | log2 fold change (defactinib): -0.032 | log2 fold change (rucaparib): -0.186 | log2 fold change [9]: 0.023 | log2 fold change (encorafenib): 0 | log2 fold change [10]: 0.014

HMGCR isoform 3 (UniProt P04035)
Chain of UniProt P04035 (P04035 whole entry, looked up): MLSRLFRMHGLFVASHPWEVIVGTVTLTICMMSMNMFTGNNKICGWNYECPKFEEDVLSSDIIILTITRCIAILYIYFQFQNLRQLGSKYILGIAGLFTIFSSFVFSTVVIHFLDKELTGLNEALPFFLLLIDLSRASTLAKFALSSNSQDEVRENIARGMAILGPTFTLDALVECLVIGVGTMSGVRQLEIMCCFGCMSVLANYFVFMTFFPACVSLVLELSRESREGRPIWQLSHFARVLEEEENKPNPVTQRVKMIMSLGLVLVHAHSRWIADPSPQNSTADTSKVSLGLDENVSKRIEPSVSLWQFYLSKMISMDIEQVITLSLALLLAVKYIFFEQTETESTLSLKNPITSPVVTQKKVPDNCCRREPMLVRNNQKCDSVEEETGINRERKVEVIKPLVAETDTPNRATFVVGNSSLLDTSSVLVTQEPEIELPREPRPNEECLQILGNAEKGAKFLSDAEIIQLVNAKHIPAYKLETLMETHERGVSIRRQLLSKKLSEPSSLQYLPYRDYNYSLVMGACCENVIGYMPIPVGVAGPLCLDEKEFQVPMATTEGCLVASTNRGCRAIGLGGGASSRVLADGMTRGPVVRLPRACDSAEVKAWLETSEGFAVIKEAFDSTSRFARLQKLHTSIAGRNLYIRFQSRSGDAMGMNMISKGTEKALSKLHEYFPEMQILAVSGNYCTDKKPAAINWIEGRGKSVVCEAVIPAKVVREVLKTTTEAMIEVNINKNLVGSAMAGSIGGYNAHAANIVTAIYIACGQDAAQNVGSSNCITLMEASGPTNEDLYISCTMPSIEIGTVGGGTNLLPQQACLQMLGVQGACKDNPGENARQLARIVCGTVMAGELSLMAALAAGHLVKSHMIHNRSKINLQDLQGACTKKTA
log2 fold change [1]: -0.007 | log2 fold change (volasertib): -0.019 | log2 fold change [2]: -0.07 | log2 fold change (epoxomicin): 0.356 (active) | log2 fold change [3]: -0.04 | log2 fold change [4]: 0.015 | log2 fold change [5]: -0.023 | log2 fold change (rosiglitazone): -0.006 | log2 fold change [6]: -0.009 | log2 fold change [7]: 0.272 | log2 fold change (saracatinib): 0.002 | log2 fold change (sotrastaurin): -0.287 | log2 fold change (alvocidib): -0.021 | log2 fold change (Tubastatin A): 0.33 (active) | log2 fold change [8]: -0.133 | log2 fold change (defactinib): -0.004 | log2 fold change (rucaparib): -0.208 | log2 fold change [9]: -0.024 | log2 fold change (encorafenib): 0.094 | log2 fold change [10]: 0.146

GLS (UniProt O94925)
log2 fold change [1]: -0.271 | log2 fold change (volasertib): -0.366 (active) | log2 fold change [2]: 0.142 | log2 fold change (epoxomicin): 0.151 | log2 fold change [3]: -0.026 | log2 fold change [4]: -0.051 | log2 fold change [5]: 0.103 | log2 fold change (rosiglitazone): 0.085 | log2 fold change [6]: -0.085 | log2 fold change [7]: -0.241 | log2 fold change (saracatinib): 0.039 | log2 fold change (sotrastaurin): -0.023 | log2 fold change (alvocidib): -0.147 | log2 fold change (Tubastatin A): 0.021 | log2 fold change [8]: -0.031 | log2 fold change (defactinib): -0.167 | log2 fold change (rucaparib): 0.002 | log2 fold change [9]: -0.092 | log2 fold change (encorafenib): 0.017 | log2 fold change [10]: -0.093

GTF2E2 (UniProt P29084)
Chain of UniProt P29084 (P29084 whole entry, looked up): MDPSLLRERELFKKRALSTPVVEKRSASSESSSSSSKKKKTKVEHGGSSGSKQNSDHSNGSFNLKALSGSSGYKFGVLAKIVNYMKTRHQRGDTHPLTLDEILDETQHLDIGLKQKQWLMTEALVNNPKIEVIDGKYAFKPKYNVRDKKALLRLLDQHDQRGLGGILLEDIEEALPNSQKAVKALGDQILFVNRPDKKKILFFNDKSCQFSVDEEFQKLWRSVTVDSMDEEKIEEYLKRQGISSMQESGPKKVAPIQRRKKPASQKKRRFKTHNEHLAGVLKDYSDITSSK
log2 fold change [1]: -0.11 | log2 fold change (volasertib): -0.265 (active) | log2 fold change [2]: 0.105 | log2 fold change (epoxomicin): 0.099 | log2 fold change [3]: -0.036 | log2 fold change [4]: 0.001 | log2 fold change [5]: 0.069 | log2 fold change (rosiglitazone): 0.017 | log2 fold change [6]: 0.027 | log2 fold change [7]: -0.103 | log2 fold change (saracatinib): -0.103 | log2 fold change (sotrastaurin): -0.163 | log2 fold change (alvocidib): -0.023 | log2 fold change (Tubastatin A): 0.054 | log2 fold change [8]: 0.056 | log2 fold change (defactinib): -0.085 | log2 fold change (rucaparib): 0.03 | log2 fold change [9]: 0.025 | log2 fold change (encorafenib): 0.145 | log2 fold change [10]: -0.035
